Measured values taken from PubChem BioAssay (NCATS).
Results filed as inconclusive are left out. Activity calls are given as the source filed them. Calls come from the whole dose curve; as a rule, active = well fitted curve in the direction sought with a large enough effect; inconclusive = small, poorly fitted or top-dose-only effect, or another doubt; inactive = no such curve, though single readings can be large; an effect the other way counts as inactive or inconclusive. Peptide text beside a SMILES is read from it.

Assays:
[1] = target: Ubiquitin carboxyl-terminal hydrolase 1 (Homo sapiens) (UniProt O94782); experiment: Inhibitors of USP1/UAF1: Pilot qHTS (AID 504865); conditions: purified USP1/UAF1, Ub-rhodamine cleavage fluorescence; series mostly up to 114 µM;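 note: rhodamine fluorescence freed from ubiquitin-rhodamine substrate followed over time; top concentration of the series differs between compounds; % is set by controls: 0 for no effect and ±100 for the full control effect; nearly all actives have a fitted effect of over 35% in size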
How it was run: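 Kinetic fluorescence assay: 1nM USP1/UAF1, 15 min compound preincubation, then 150nM Ub-Rho; 480/540 nm.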

[2] = qHTS profiling for inhibitors of Plasmodium falciparum proliferation (AID 504749);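 note: 0% = DMSO vehicle and full inhibition = artemisinin control; nearly all actives have a fitted effect of over 60% in size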; conditions: P. falciparum in erythrocytes, SYBR Green DNA, 72 h, at 28.7 µM (top of the series)
How it was run: (§1)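 SYBR Green fluorescence of parasite DNA, read after lysis and overnight dark incubation, measured growth over 72 h in erythrocyte culture at 0.3% parasitemia and 2.5% hematocrit. Data normalised to DMSO and 0.29 uM artemisinin, with plate-drift correction.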

AA1029 = experiment: as above; conditions: P. falciparum in erythrocytes, SYBR Green DNA, 72 h; series mostly up to 28.7 µM
How it was run: as §1

ATS189 = experiment: as above; conditions: P. falciparum in erythrocytes, SYBR Green DNA, 72 h; series mostly up to 28.7 µM
How it was run: as §1

CP185 = experiment: as above; conditions: P. falciparum in erythrocytes, SYBR Green DNA, 72 h; series mostly up to 28.7 µM
How it was run: as §1

CP201 = experiment: as above; conditions: P. falciparum in erythrocytes, SYBR Green DNA, 72 h; series mostly up to 28.7 µM
How it was run: as §1

CP238 = experiment: as above; conditions: P. falciparum in erythrocytes, SYBR Green DNA, 72 h; series mostly up to 28.7 µM
How it was run: as §1

CP252 = experiment: as above; conditions: P. falciparum in erythrocytes, SYBR Green DNA, 72 h; series mostly up to 28.7 µM
How it was run: as §1

CP265 = experiment: as above; conditions: P. falciparum in erythrocytes, SYBR Green DNA, 72 h; series mostly up to 28.7 µM
How it was run: as §1

CP286 = experiment: as above; conditions: P. falciparum in erythrocytes, SYBR Green DNA, 72 h; series mostly up to 28.7 µM
How it was run: as §1

CP305 = experiment: as above; conditions: P. falciparum in erythrocytes, SYBR Green DNA, 72 h; series mostly up to 28.7 µM
How it was run: as §1

CP315 = experiment: as above; conditions: P. falciparum in erythrocytes, SYBR Green DNA, 72 h; series mostly up to 28.7 µM
How it was run: as §1

CP325 = experiment: as above; conditions: P. falciparum in erythrocytes, SYBR Green DNA, 72 h; series mostly up to 28.7 µM
How it was run: as §1

FAB9 = experiment: as above; conditions: P. falciparum in erythrocytes, SYBR Green DNA, 72 h; series mostly up to 28.7 µM
How it was run: as §1

JCK = experiment: as above; conditions: P. falciparum in erythrocytes, SYBR Green DNA, 72 h; series mostly up to 28.7 µM
How it was run: as §1

[3] = target: Cytochrome P450 3A4 (Homo sapiens) (UniProt P08684); experiment: qHTS Assay for Inhibitors and Substrates of Cytochrome P450 3A4 (AID 884); conditions: recombinant CYP3A4, Luciferin-PPXE luminescence; series mostly up to 57.1 µM; note: % is set by controls: 0 for no effect and ±100 for the full control effect; nearly all actives have a fitted effect of over 50% in size
How it was run: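 Luminescent readout of luciferin produced by CYP3A4 (20 nM) dealkylation of Luciferin-PPXE, 25 uM (its KM). NADPH-driven reaction ran 60 min at RT after 10 min compound preincubation; data scaled to 57 uM ketoconazole as 100% inhibition.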

[4] = target: DNA dC->dU-editing enzyme APOBEC-3G (Homo sapiens) (UniProt Q9HC16); experiment: qHTS for inhibitors of Vif-A3G interactions: Validation (AID 588379); conditions: Vif-A3G protein interaction assay; series mostly up to 46.1 µM; note: 0% is about no effect
How it was run: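 Yellow fluorescence (Ex 488, Em 500-530) of Vif-coexpressing HeLa A3G-eYFP cells, scanned by Acumen cytometer, reports blocked A3G degradation. Cells plated at 700/well overnight at 37 deg C before compound addition, then a further overnight compound incubation at 37 deg C.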

Chain of Ubiquitin carboxyl-terminal hydrolase 1 (Homo sapiens) (O94782 whole entry, looked up): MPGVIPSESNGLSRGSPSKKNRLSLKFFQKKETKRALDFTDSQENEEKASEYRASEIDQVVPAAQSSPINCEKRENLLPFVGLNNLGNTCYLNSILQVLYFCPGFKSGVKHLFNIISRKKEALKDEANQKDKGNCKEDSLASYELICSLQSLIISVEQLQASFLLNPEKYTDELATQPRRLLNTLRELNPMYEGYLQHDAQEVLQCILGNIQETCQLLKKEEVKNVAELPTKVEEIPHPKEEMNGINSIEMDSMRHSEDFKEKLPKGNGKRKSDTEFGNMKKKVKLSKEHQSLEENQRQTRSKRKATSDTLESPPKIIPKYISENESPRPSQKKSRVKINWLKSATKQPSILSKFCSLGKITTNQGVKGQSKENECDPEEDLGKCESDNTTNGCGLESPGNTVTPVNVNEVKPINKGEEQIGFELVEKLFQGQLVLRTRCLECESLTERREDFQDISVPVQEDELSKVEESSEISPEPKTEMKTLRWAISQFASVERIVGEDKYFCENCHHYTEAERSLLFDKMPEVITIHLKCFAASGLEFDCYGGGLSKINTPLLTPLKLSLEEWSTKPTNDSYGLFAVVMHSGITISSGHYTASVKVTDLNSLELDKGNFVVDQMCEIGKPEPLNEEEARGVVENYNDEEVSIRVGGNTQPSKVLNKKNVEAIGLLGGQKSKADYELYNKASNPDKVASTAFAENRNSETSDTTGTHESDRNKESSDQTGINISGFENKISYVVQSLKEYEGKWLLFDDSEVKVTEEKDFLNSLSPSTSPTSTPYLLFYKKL
Chain of DNA dC->dU-editing enzyme APOBEC-3G (Homo sapiens) (Q9HC16 whole entry, looked up): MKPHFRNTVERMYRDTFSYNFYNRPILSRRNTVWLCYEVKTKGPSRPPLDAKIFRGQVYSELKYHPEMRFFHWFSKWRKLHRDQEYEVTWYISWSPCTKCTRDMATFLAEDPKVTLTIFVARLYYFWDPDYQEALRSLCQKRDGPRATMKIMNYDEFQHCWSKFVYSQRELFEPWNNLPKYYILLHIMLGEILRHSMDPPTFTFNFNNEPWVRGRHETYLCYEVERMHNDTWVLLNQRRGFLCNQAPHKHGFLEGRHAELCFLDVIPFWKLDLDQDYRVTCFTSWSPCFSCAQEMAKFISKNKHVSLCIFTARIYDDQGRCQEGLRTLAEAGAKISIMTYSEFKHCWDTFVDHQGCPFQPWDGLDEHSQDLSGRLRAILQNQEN
Chain of Cytochrome P450 3A4 (Homo sapiens) (P08684 whole entry, looked up): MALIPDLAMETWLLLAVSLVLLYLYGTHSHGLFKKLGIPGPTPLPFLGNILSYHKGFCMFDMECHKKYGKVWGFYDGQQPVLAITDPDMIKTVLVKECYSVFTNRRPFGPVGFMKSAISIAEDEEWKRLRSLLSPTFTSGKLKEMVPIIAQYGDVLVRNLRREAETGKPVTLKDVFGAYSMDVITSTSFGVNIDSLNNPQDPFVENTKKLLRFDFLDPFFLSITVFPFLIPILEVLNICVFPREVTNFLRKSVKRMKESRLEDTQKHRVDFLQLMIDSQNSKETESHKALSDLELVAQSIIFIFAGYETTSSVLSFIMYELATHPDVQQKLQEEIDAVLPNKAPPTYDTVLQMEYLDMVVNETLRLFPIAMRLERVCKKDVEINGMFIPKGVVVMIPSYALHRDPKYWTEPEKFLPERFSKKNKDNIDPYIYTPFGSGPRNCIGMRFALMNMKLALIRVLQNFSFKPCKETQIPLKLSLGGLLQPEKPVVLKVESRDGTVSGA

CC(=O)OCC(=O)[C@@]1(O)CCC2C3CCC4=CC(=O)CC[C@]4(C)C3=CC[C@@]21C (some centres undefined)
inactive: Potency [1] | activity, negative = inhibition ([2]; parasite line A) 11% | activity, negative = inhibition ([2]; parasite line B) 2.99% | Potency (AA1029) | Potency (ATS189) | Potency (CP185) | Potency (CP201) | Potency (CP238) | Potency (CP252) | Potency (CP265) | Potency (CP286) | Potency (CP305) | Potency (CP315) | Potency (CP325) | Potency (FAB9) | Potency (JCK)

C[C@H]1O[C@@H](O[C@H]2[C@@H](O)C[C@H](O[C@H]3[C@@H](O)C[C@H](O[C@H]4CC[C@]5(C)C6CC[C@]7(C)[C@@H](C8=CC(=O)OC8)CC[C@]7(O)C6CC[C@@H]5C4)O[C@@H]3C)O[C@@H]2C)C[C@H](O)[C@@H]1O (some centres undefined)
inactive: Potency [3] | Potency [1] | Potency [4]

CC(C)C(NC(=O)C(CC(=O)O)NC(=O)C(CCCCN)NC(=O)C(N)CCCN=C(N)N)C(=O)NC(Cc1ccc(O)cc1)C(=O)O (centres undefined) (H-RKDVY-OH; configuration not given here)
inactive: Potency [1] | activity, negative = inhibition ([2]; parasite line A) 0.811% | activity, negative = inhibition ([2]; parasite line B) 3.22% | Potency (AA1029) | Potency (ATS189) | Potency (CP185) | Potency (CP201) | Potency (CP238) | Potency (CP252) | Potency (CP265) | Potency (CP286) | Potency (CP305) | Potency (CP315) | Potency (CP325) | Potency (FAB9) | Potency (JCK)

O=C(/C=C/c1ccccc1)c1cccs1
inactive: Potency [3] | Potency [1] | Potency [4]

C=CC1=C(C(=O)O)N2C(=O)[C@@H](NC(=O)C(N=O)c3csc(N)n3)[C@H]2SC1 (some centres undefined)
inactive: Potency [1] | activity, negative = inhibition ([2]; parasite line A) 6.56% | activity, negative = inhibition ([2]; parasite line B) 16.7% | Potency (AA1029) | Potency (ATS189) | Potency (CP185) | Potency (CP201) | Potency (CP238) | Potency (CP252) | Potency (CP265) | Potency (CP286) | Potency (CP305) | Potency (CP315) | Potency (CP325) | Potency (FAB9) | Potency (JCK)
